How the values were obtained:
Assay in all cases: log2 ratio of Biotin-Ahx-Ub-VS probe labelling (fragment/DMSO); higher = less target engagement (more negative = stronger competition), active = hit call of the paper (q ≤ 0.05, log2 ratio ≤ -1)
Settings in all cases: compound concentration: 200 uM; treatment time: 3 h
OTUD6B = target: T1, OTUD6B (UniProt Q8N6M0)
T1 sequence (whole entry): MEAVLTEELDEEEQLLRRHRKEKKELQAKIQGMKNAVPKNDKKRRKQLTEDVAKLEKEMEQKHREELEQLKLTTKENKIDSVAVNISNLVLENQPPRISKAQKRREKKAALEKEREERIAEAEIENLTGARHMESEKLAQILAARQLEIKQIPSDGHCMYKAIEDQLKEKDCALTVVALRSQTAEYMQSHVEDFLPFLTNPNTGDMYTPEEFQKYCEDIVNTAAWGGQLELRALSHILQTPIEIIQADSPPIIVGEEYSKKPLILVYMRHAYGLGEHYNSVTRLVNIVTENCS
In short: (§1)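 HEK293T lysate (495 µg per sample, in Tris/CHAPS/IGEPAL buffer with protease inhibitors) was treated in triplicate with fragment at 200 µM or with DMSO for 3 h. It was then treated with Biotin-Ahx-Ub-VS (0.5 µM final) for 1 h. Labelled DUBs were NeutrAvidin-enriched, digested with LysC and trypsin, and run by diaPASEF LC-MS/MS. Spectronaut label-free quantities were global-median-normalised. Values are average log2 ratios fragment/DMSO by unpaired t-test, using proteins with ≥2 unique peptides.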

OTUD7B = target: T2, OTUD7B (UniProt Q6GQQ9)
T2 sequence (whole entry): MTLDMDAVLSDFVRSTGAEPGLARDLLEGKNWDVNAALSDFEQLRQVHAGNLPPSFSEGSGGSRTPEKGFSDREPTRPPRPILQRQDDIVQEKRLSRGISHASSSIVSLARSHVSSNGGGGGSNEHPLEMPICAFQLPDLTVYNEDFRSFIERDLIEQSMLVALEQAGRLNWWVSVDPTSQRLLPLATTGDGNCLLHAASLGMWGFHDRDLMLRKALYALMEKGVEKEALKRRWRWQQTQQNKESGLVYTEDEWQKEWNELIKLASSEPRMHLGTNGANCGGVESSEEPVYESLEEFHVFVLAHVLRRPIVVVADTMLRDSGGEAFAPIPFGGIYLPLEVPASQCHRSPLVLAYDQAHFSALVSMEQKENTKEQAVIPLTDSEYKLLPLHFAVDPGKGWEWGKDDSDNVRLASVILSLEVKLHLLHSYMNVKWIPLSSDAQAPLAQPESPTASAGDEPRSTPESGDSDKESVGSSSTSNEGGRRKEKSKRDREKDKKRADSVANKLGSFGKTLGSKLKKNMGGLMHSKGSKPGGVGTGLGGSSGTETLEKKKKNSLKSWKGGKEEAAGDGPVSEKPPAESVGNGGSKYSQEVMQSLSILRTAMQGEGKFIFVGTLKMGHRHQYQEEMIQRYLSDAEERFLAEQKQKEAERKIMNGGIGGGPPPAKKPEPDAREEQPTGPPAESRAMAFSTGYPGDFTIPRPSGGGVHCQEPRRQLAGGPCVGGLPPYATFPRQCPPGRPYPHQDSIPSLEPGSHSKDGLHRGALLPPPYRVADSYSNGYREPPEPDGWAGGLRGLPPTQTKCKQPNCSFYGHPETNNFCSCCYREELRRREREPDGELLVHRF
In short: as §1

PRPF8 = PRPF8 (UniProt Q6P2Q9)
In short: as §1

PSMD7 = target: T3, PSMD7 (UniProt P51665)
T3 sequence (whole entry): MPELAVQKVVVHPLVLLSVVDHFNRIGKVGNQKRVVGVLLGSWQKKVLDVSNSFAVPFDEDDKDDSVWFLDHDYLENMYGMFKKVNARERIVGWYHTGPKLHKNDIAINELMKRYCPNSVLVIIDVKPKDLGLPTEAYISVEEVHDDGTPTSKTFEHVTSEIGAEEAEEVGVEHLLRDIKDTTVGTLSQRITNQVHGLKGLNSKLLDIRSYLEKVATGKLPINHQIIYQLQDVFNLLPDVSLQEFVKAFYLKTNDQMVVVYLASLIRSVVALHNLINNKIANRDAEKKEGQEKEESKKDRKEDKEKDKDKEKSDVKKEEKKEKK
In short: as §1

UCHL1 = UCHL1 (UniProt P09936)
UCHL1, sequence (P09936 whole entry, looked up): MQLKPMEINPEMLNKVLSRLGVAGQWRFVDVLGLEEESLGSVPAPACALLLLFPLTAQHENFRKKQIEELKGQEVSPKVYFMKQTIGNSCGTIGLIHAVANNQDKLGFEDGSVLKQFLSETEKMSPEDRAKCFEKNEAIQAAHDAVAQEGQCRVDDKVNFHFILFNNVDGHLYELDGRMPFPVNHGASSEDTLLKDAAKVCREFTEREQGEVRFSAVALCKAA
In short: as §1

UCHL3 = target: T4, UCHL3 (UniProt P15374)
T4 sequence (whole entry): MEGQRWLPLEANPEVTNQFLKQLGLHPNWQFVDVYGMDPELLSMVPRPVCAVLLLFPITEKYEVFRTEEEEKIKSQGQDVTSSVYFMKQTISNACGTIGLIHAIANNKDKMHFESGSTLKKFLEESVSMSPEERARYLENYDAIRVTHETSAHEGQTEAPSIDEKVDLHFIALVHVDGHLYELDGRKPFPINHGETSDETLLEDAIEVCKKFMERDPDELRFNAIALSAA
In short: as §1

UCHL5 = target: T5, UCHL5 (UniProt Q9Y5K5)
T5 sequence (whole entry): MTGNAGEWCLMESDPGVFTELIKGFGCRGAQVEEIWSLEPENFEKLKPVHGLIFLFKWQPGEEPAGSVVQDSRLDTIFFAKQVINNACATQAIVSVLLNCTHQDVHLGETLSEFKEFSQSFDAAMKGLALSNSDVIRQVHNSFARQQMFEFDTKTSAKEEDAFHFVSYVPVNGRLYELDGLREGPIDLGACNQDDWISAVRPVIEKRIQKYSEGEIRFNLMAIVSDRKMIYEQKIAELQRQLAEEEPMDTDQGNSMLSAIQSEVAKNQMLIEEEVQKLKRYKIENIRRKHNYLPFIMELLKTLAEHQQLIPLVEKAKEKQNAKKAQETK
In short: as §1

USP10 = USP10 (UniProt Q14694)
USP10, sequence (Q14694 whole entry): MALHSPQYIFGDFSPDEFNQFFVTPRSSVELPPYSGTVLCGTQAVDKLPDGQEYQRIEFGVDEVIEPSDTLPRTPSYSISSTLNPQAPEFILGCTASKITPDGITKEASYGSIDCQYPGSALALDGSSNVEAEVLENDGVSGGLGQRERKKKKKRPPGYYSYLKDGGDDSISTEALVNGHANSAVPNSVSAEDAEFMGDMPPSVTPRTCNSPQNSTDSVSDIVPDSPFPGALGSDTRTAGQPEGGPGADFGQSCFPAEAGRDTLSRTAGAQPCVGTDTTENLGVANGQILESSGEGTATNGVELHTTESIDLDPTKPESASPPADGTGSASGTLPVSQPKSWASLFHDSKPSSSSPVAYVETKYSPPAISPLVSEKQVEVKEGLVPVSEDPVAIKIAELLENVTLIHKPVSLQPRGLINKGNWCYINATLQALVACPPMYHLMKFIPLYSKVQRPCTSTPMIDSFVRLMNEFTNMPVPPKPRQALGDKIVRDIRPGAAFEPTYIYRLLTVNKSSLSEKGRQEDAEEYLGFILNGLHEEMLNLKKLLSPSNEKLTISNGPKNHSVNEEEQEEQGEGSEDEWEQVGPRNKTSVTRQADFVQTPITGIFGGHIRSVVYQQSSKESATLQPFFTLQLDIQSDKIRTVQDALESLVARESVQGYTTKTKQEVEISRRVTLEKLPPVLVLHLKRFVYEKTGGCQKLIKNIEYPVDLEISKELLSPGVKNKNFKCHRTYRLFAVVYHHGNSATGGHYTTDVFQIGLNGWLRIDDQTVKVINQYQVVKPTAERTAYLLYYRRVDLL
In short: as §1

USP15 = target: T6, USP15 (UniProt Q9Y4E8)
T6 sequence (whole entry): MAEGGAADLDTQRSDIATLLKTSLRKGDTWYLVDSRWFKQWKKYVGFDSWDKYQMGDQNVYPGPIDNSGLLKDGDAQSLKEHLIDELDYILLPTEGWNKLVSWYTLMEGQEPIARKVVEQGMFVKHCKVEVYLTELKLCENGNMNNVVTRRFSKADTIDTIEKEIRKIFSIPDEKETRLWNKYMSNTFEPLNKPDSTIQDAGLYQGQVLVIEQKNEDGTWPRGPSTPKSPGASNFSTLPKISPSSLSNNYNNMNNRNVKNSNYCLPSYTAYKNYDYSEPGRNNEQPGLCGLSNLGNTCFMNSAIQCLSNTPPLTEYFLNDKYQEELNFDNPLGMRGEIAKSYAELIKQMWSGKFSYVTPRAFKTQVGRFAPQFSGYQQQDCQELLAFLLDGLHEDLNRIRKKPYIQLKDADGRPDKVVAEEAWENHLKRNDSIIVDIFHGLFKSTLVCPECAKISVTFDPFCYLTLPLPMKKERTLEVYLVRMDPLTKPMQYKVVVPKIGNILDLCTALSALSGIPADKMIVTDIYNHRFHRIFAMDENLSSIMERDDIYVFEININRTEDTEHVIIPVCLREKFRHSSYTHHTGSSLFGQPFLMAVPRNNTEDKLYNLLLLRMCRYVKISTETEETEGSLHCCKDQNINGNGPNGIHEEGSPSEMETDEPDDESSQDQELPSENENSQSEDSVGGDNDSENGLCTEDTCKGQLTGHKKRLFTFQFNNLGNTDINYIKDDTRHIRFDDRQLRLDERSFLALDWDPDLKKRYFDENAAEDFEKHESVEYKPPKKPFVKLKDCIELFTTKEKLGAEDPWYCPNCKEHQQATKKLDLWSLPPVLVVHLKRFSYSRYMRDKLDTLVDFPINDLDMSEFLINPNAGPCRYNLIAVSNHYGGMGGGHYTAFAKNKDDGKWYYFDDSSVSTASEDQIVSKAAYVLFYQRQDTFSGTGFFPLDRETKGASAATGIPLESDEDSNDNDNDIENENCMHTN
In short: as §1

USP16 = USP16 (UniProt Q9Y5T5)
USP16, sequence (Q9Y5T5 whole entry, looked up): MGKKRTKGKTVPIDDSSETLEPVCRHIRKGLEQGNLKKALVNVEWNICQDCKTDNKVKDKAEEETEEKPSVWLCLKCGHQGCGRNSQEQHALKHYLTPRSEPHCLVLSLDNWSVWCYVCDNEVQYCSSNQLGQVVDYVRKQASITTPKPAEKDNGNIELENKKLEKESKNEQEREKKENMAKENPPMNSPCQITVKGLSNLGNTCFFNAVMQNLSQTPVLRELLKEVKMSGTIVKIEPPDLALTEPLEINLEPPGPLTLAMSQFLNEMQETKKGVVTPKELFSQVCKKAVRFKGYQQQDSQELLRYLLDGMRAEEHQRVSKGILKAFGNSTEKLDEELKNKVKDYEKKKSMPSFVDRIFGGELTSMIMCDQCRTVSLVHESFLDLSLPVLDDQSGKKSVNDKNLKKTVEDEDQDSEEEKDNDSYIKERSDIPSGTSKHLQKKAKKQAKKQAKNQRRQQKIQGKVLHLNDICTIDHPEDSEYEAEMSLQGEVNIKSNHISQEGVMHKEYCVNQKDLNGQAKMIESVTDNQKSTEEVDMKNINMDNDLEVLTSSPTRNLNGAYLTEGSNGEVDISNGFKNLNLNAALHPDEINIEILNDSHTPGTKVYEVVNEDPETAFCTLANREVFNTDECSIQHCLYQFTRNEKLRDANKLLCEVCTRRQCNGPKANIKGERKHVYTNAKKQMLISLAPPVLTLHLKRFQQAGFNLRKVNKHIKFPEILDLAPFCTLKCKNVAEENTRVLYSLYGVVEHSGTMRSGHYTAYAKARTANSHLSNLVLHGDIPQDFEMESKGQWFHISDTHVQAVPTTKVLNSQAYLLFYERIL
In short: as §1

Measured: log2 ratio of Biotin-Ahx-Ub-VS probe labelling

O=C(CCl)NCc1cccc(F)c1
inactive: OTUD6B -0.0396 | OTUD7B -0.597 | PRPF8 -0.208 | PSMD7 -0.138 | UCHL3 0.227 | UCHL5 -0.0221 | USP10 -0.156 | USP15 -0.273 | USP16 -0.133
active: UCHL1 -1.24

From the supplement of paper PMC11732987, “Enantioselective OTUD7B fragment discovery through chemoproteomics screening and high-throughput optimisation” (Communications Chemistry, 2025)
